Key:
Assay in all cases: log2 ratio of Biotin-Ahx-Ub-VS probe labelling (compound/DMSO); higher = less target engagement, active = hit call of the paper (q ≤ 0.05, log2 ratio ≤ -1)
Settings in all cases: treatment time: 3 h
[1] = compound: ClCC(=O)NC1CCCc2ccccc12
Procedure, shortened: (§1)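 Spectronaut label-free, global-median-normalised protein quantities underlie these values, which are average ratios of compound to vehicle from an unpaired t-test. They are reported as log2 and include only proteins identified by two or more unique peptides. Samples of HEK293T lysate (495 µg) were treated in triplicate with a compound concentration series or vehicle for 3 h, then labelled with Biotin-Ahx-Ub-VS at 0.5 µM final for 1 h before NeutrAvidin enrichment, LysC and trypsin digestion, and diaPASEF LC-MS/MS.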

[2] = compound: ClCC(=O)N[C@@H]1CCCc2ccccc12
Procedure, shortened: as §1

[3] = compound: ClCC(=O)N[C@H]1CCCc2ccccc12
Procedure, shortened: as §1

[4] = compound: CCC1N(CCc2sccc12)C(=O)CCl
Procedure, shortened: (§2)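 Compound at 50 or 200 µM, or DMSO, was applied for 3 h in triplicate to HEK293T lysate (495 µg per sample, Tris/CHAPS/IGEPAL buffer with protease inhibitors), after which Biotin-Ahx-Ub-VS was added at 0.5 µM final for 1 h. The labelled DUBs were pulled down with NeutrAvidin, digested with LysC and trypsin, and run by diaPASEF LC-MS/MS. Ratios are averaged base-two logs of compound over DMSO from median-normalised label-free quantities by unpaired t-test, counting only proteins with at least 2 unique peptides.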

[5] = compound: CN1c2ccccc2C(CS1(=O)=O)NC(=O)CCl
Procedure, shortened: as §2

[6] = compound: Cl.ClCC(=O)N1CCc2ncncc2C1
Procedure, shortened: as §2

[7] = compound: Cl.Cn1ncc2C(CCCc12)NC(=O)CCl
Procedure, shortened: as §2

[8] = compound: ClCC(=O)NC1CCOc2ccccc12
Procedure, shortened: as §2

[9] = compound: CCC1N(CCc2cc(OC)c(Cl)cc12)C(=O)CCl
Procedure, shortened: as §2

[10] = compound: CCCC1N(CCc2cc(OC)c(OC)cc12)C(=O)CCl
Procedure, shortened: as §2

Measured: log2 ratio of Biotin-Ahx-Ub-VS probe labelling

USP20 (UniProt Q9Y2K6)
UniProt Q9Y2K6, sequence (Q9Y2K6 whole entry): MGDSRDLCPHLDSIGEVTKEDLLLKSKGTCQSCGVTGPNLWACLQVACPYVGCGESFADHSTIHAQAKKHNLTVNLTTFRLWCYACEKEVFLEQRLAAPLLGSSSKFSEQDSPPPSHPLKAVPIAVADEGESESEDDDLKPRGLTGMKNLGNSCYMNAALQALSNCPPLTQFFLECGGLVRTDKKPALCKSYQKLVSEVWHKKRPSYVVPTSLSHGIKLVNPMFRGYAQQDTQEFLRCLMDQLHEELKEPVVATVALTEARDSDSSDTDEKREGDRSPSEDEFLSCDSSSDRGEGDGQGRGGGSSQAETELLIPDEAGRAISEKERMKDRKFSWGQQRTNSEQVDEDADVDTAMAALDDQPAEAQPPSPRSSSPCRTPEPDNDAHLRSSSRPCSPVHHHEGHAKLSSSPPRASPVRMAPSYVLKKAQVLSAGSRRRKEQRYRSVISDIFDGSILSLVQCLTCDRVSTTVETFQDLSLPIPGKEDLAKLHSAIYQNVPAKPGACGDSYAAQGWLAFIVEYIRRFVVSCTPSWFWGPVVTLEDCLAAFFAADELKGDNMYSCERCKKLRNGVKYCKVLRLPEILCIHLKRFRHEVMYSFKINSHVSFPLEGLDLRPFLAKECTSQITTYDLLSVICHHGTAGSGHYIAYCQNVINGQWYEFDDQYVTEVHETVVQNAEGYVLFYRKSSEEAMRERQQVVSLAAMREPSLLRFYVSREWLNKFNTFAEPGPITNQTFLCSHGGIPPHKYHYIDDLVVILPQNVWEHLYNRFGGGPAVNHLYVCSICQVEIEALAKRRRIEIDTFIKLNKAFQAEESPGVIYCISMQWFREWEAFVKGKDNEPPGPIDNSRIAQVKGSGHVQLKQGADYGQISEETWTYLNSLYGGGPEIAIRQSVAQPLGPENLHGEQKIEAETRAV
inactive: [1]; compound concentration: 0.78uM -0.154 | [1]; compound concentration: 1.56uM -0.0255 | [1]; compound concentration: 3.13uM -0.00841 | [1]; compound concentration: 6.25uM -0.000882 | [1]; compound concentration: 12.5uM -0.0255 | [1]; compound concentration: 25uM 0.0283 | [1]; compound concentration: 50uM 0.0248 | [1]; compound concentration: 100uM -0.235 | [1]; compound concentration: 200uM -0.41 | [2]; compound concentration: 0.78uM -0.0803 | [2]; compound concentration: 1.56uM 0.0532 | [2]; compound concentration: 3.13uM -0.0362 | [2]; compound concentration: 6.25uM -0.00476 | [2]; compound concentration: 12.5uM -0.141 | [2]; compound concentration: 25uM -0.125 | [2]; compound concentration: 50uM -0.102 | [2]; compound concentration: 100uM -0.0854 | [2]; compound concentration: 200uM -0.279 | [3]; compound concentration: 0.78uM -0.0632 | [3]; compound concentration: 1.56uM 0.0904 | [3]; compound concentration: 3.13uM -0.0898 | [3]; compound concentration: 6.25uM 0.0566 | [3]; compound concentration: 12.5uM 0.0631 | [3]; compound concentration: 25uM -0.0313 | [3]; compound concentration: 50uM 0.0027 | [3]; compound concentration: 100uM -0.13 | [3]; compound concentration: 200uM -0.329

UniProt Q8TE49
UniProt Q8TE49, sequence (Q8TE49 whole entry): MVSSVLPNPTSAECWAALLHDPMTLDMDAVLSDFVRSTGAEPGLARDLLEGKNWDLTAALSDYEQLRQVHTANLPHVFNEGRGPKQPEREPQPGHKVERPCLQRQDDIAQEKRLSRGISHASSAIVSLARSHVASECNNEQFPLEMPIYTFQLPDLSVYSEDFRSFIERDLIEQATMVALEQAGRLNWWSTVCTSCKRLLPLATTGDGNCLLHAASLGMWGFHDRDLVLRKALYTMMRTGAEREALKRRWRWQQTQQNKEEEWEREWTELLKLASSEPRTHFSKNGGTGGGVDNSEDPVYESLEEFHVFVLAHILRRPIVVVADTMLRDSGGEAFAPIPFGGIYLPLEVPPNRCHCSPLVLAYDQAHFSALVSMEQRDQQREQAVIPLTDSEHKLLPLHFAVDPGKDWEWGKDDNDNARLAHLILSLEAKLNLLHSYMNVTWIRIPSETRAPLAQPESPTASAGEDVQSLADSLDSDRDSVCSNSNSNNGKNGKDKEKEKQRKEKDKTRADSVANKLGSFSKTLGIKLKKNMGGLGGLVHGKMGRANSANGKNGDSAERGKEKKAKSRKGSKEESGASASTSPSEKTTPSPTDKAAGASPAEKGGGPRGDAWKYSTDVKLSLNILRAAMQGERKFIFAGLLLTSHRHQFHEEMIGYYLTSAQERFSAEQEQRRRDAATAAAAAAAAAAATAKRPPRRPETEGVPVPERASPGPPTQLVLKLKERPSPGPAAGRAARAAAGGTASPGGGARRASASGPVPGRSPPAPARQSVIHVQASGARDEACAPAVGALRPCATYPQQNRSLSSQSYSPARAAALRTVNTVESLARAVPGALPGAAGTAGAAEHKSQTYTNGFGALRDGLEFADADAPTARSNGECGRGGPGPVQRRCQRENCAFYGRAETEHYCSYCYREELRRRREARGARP
inactive: [4]; compound concentration: 50uM -0.281 | [4]; compound concentration: 200uM -0.466 | [6]; compound concentration: 50uM -0.364 | [8]; compound concentration: 50uM -0.839 | [2]; compound concentration: 0.78uM -0.577 | [2]; compound concentration: 1.56uM -0.173 | [2]; compound concentration: 3.13uM -0.995 | [2]; compound concentration: 12.5uM -0.347 | [2]; compound concentration: 25uM -0.135 | [2]; compound concentration: 100uM -0.0704 | [3]; compound concentration: 0.78uM -1.04 | [3]; compound concentration: 12.5uM -0.835 | [9]; compound concentration: 50uM 0.126 | [10]; compound concentration: 50uM -0.481 | [10]; compound concentration: 200uM -1.23
active: [5]; compound concentration: 50uM -1.25 | [5]; compound concentration: 200uM -2.71 | [6]; compound concentration: 200uM -1.55 | [7]; compound concentration: 50uM -2.22 | [7]; compound concentration: 200uM -2.78 | [8]; compound concentration: 200uM -1.23 | [1]; compound concentration: 0.78uM -1.71 | [1]; compound concentration: 1.56uM -1.79 | [1]; compound concentration: 3.13uM -1.77 | [1]; compound concentration: 6.25uM -1.34 | [1]; compound concentration: 12.5uM -1.27 | [1]; compound concentration: 25uM -2.03 | [1]; compound concentration: 50uM -2.39 | [1]; compound concentration: 100uM -2.75 | [1]; compound concentration: 200uM -3.99 | [2]; compound concentration: 6.25uM -1.72 | [2]; compound concentration: 50uM -1.33 | [2]; compound concentration: 200uM -1.69 | [3]; compound concentration: 1.56uM -1.6 | [3]; compound concentration: 3.13uM -1.78 | [3]; compound concentration: 6.25uM -1.41 | [3]; compound concentration: 25uM -2.19 | [3]; compound concentration: 50uM -2.93 | [3]; compound concentration: 100uM -3.39 | [3]; compound concentration: 200uM -3.55 | [9]; compound concentration: 200uM -1.15
